PubChem BioAssay (EPA / NIEHS)
The source made the active and inactive calls. The calls were made as follows: active = hit-call score of the fitted dose curve at least 0.9, where 1 is the maximum; inactive = score below 0.9.

Read-out: 3-Hydroxy-3-Methylglutaryl-CoA Synthase 2 (HMGCS2), HMGCS2 (gene 3158)
Experiment: LTEA_HepaRG_HMGCS2: Life Technologies and Expression Analysis (LTEA) Assay for 3-Hydroxy-3-Methylglutaryl-CoA Synthase 2 (HMGCS2) using HepaRG (AID 2283504)
Conditions: mRNA level, 48 h; actives raise or lower the signal
Description: LTEA_HepaRG is a cell based, multiplexed-readout assay that uses HepaRG, a human liver cell line, with measurements taken at 48 hours after chemical dosing on a 96-well plate.LTEA_HepaRG_HMGCS2 is one of 102 assay component(s) measured in the LTEA HepaRG cell culture assay. It is a marker of Steatosis.Data from the assay component LTEA_HepaRG_HMGCS2 was analyzed into 1 endpoint. This assay endpoint, LTEA_HepaRG_HMGCS2, was analyzed with bidirectional fitting relative to DMSO as the negative control and baseline of activity. Using a type of inducible reporter, measures of mRNA induction for gain or loss-of-signal activity can be used to understand regulation of transcription factor activity. To generalize the intended target to other relatable targets, this assay endpoint is annotated to the lyase intended target family, where the subfamily is HMG-CoA synthase.
A total of 1060 chemcials from the ToxCast library were tested in eight-point concentration-response experiments. Cell culture and cytotoxicity assays were conducted at Thermo Fisher Scientific's Custom Services facility (Madison, WI). A single lot of human HepaRG cells (Thermo Fisher Scientific, Frederick, MD) was used for the cell culture experiments. 96-well format collagen type I coated plates of human HepaRG cells were prepared using established methods. Briefly, cryopreserved HepaRG cells were thawed, plated at a density of approximately 100,000 cells/well in HepaRG Thaw, Plate, and General Purpose media (HPRG770, Thermo Fisher Scientific), and incubated for 48 hours. 0.5% DMSO was selected as vehicle control to balance the requisite need of DMSO in HepaRG cultures to maintain differentiation (for example, baseline metabolism, proportions of hepatocytes vs. cholangiocytes), while enabling further hepatic receptor pathway activation (for example, PXR and CAR) in response to chemical exposure. 48 hours after plating, the culture medium was replaced with HepaRG Serum-Free Incudtion Media. Cells were exposed to each test chemical in duplicate and maintained in CO2 incubators for another 48 hours. Chemical plates were thawed to room temperature and 200x concentrations of treatment groups were prepared. 8-point conentration-reponse curves were made with the highest exposure at 100 uM, followed by half-log dilutions, all in 0.5% DMSO. Each test plate contained variouse controls, induction positive controls (1mM phenobarbital), cytotoxicity positive controls ([…] aflatoxin B1), vehicle controls (0.5% DMSO), and total lysis controls (0.5% DMSO). Cell morphology images were taken using an Essen IncuCyte FLR automated microscope, with six 96-well plates imaged in about 24 minutes. Images were captured and exported and JPEG files. Spent culture media was transfered to black-well plates for the LDH assay, and remaining media was sorted at -80 C for later use. Cells were treated with RLT buffer and frozen until shipped for gene expression analysis. Total RNA was isolated from the cell suspension in 75 uL of Buffer RLT (Qiagen, Germantown, MD 20874) by Quintiles/Expression Analysis (Durham, NC) using a custom isolation procedure. Total RNA from each plate well was transferred to a preamplification plate. Fluidigm's 96.96 Dynamic ArrayTM (Fluidigm, Amsterdam, the Netherlands) technology was used for gene expression analyses by quantitative reverse transcription polymerase chain reaction (qRT-PCR, performed by Quintiles/Expression Analysis, Durham, NC)89. Standard TaqManTM Assays (Applied Biosystems/ThermoFisher Scientific, Foster City, CA) were used to assess the expression of 93 genes selected based on their selectivity and sensitivity to important hepatic receptors known to be modulated by environmental chemicals; importance in human hepatocyte functionality; and hepatotoxicity. […]

| Structure (SMILES) | outcome | AC50 |
| --- | --- | --- |
| CCSC(=O)N(CC)C1CCCCC1 | inactive | – |
| CN(C)CCO | inactive | – |
| CCCCCCOC(=O)c1ccccc1C(=O)OCCCCCC | inactive | – |
| Cc1ccc(O)c(C)c1 | inactive | – |
| Clc1ccc(C(c2ccccc2Cl)C(Cl)(Cl)Cl)cc1 (stereo not given) | – | 50 µM (active) |
| O=C(NC(=O)c1c(F)cccc1F)Nc1cc(Cl)c(OC(F)(F)C(F)F)c(Cl)c1 | – | 34.7 µM (active) |
| O=C(N[C@H]1CN2CCC1CC2)c1cc2ccoc2cn1 | inactive | – |
| O=S(=O)(O)C(F)(F)C(F)(F)C(F)(F)C(F)(F)C(F)(F)C(F)(F)F | – | 30.1 µM (active) |
| Cc1ccccc1CO[C@@H]1C[C@@]2(C(C)C)CC[C@]1(C)O2 | inactive | – |
| O=C(O)C(F)(F)C(F)(F)C(F)(F)C(F)(F)C(F)(F)C(F)(F)C(F)(F)C(F)(F)F | – | 80.4 µM (active) |
| O=S(=O)(O)C(F)(F)C(F)(F)C(F)(F)C(F)(F)F | inactive | – |
| CC(C)(c1ccccc1)c1ccc(O)cc1 | inactive | – |
| Oc1ccc(C(c2ccc(O)cc2)(C(F)(F)F)C(F)(F)F)cc1 | – | 79.4 µM (active) |
| c1ccc(-c2ccccc2)cc1 | inactive | – |
| Nn1cnnc1 | inactive | – |
| Cc1ccccc1O | inactive | – |
| O=NN(c1ccccc1)c1ccccc1 | inactive | – |
| N#Cc1ccc(N(CC(N)=O)CC(F)(F)F)cc1C(F)(F)F | inactive | – |
| COS(=O)(=O)OC | inactive | – |
| CCOP(=S)(OCC)SCSC(C)(C)C | – | 14.7 µM (active) |

| Structure (SMILES) | outcome | AC50 |
| --- | --- | --- |
| Clc1ccc(C(Cl)(Cl)Cl)cc1 | inactive | – |
| CC1=C2C[C@H]3[C@@H](CC=C4C[C@@H](O)CC[C@@]43C)[C@@H]2CC[C@]12O[C@@H]1C[C@H](C)CN[C@H]1[C@H]2C | inactive | – |
| CCCCCCCCCc1ccc(O)cc1 | – | 50 µM (active) |
| C[C@]12CCC(=O)C=C1CC[C@@H]1[C@@H]2CC[C@]2(C)C(=O)CC[C@@H]12 | inactive | – |
| CCCN(CCC)N=O | inactive | – |
| ClC1=C(Cl)[C@]2(Cl)[C@@H]3[C@@H](Cl)[C@H]4O[C@H]4[C@@H]3C1(Cl)C2(Cl)Cl | – | 18.4 µM (active) |
| O=C(O)C(F)(F)C(F)(F)C(F)(F)C(F)(F)C(F)(F)C(F)(F)C(F)(F)C(F)(F)C(F)(F)F | – | 34 µM (active) |
| CCC(C)(c1ccc(O)cc1)c1ccc(O)cc1 | inactive | – |
| CCC(C)(CC)c1cc(NC(=O)c2c(OC)cccc2OC)on1 | inactive | – |
| Cc1ccccc1[N+](=O)[O-] | inactive | – |
| c1cc2ccc3cccc4ccc(c1)c2c34 | inactive | – |
| Nc1ccc(-c2ccc(N)cc2)cc1 | inactive | – |
| C=CC(=O)NCNC(=O)C=C | inactive | – |
| CCCCCCCCOC(=O)c1ccccc1C(=O)OCCCCCCCC | inactive | – |
| C1CC2OC2CC1C1CO1 (stereo not given) | inactive | – |
| Cc1cccc(C)c1N | inactive | – |
| CC(c1ccc(O)cc1)(c1ccc(O)cc1)c1ccc(O)cc1 | – | 85.1 µM (active) |
| ClC1=C(Cl)[C@]2(Cl)[C@@H]3[C@@H]4C[C@@H]([C@H]5O[C@@H]45)[C@@H]3[C@@]1(Cl)C2(Cl)Cl | – | 50 µM (active) |
| CCCCCCCCCC[N+](C)(C)CCCCCCCCCC | – | 77.4 µM (active) |
| CCC(=O)O[C@H]1CC[C@H]2[C@@H]3CCC4=CC(=O)CC[C@]4(C)[C@H]3CC[C@]12C | inactive | – |
